Screening data deposited in PubChem BioAssay by Broad Institute.
IDE exosite inh: exo-site inhibitors of human IDE, primary screen, biochemical, fluorescence anisotropy, probe displacement | Insulin-degrading enzyme (Homo sapiens), P14735 | AID 1259349, 2017 | 17,000 compounds, 6.3% hits | purified IDE, FL-6b probe fluorescence polarization; hits give low values | z-score at 20 µM;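 active = z-score of -3 or lower, meaning strong loss of probe binding signal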;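 also: His-tagged human IDE residues 42-1019 made in E. coli with 30 nM FL-6b probe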
Numbers stand for hits; n = inactive; ! = not active in a repeat. The full list was thinned out, with hits kept by preference.

SMILES	IDE exosite inh
COc1ccccc1C#Cc1ccc([C@H]2[C@@H](C#N)N(C(=O)C3CC3)[C@@H]2CO)cc1	-5.3
O=C(NC1CCCC1)N1CCCCN2[C@H](C1)[C@H](c1ccc(-c3ccncc3)cc1)[C@@H]2CO	n
CN(C)CC(=O)N1CCCCN2[C@@H](CO)[C@@H](c3ccc(/C=C/c4ccccc4)cc3)[C@@H]2C1	-12
O=C(c1ccc(F)cc1)N1CC(=O)N2[C@H](C1)[C@H](c1ccc(C#CC3CCCCC3)cc1)[C@@H]2CO	n
O=C(C1CC1)N1CC(=O)N2[C@@H](CO)[C@@H](c3ccc(C#Cc4cccc(F)c4)cc3)[C@@H]2C1	-4.69
N#C[C@@H]1[C@@H](c2ccc(-c3cncnc3)cc2)[C@H](CO)N1C(=O)C1CCC1	n
O=S(=O)(c1cccs1)N1CCCCN2[C@@H](CO)[C@@H](c3ccc(-c4ccccc4)cc3)[C@@H]2C1	n
Cc1ccccc1S(=O)(=O)N1CC(=O)N2[C@H](C1)[C@H](c1ccc(C#Cc3ccccc3)cc1)[C@@H]2CO	n
CCCNC(=O)N1C[C@@H]2N[C@H](C1)C2c1ccc(-c2ccccc2C)cc1 (stereo partly drawn)	-7.8!
C[C@H](CO)N1C[C@H](C)[C@@H](CN(C)C(=O)NC2CCCCC2)Oc2ccc(N(C)C)cc2CC1=O	n
CN1C(=O)c2cc(NC(=O)Nc3ccccc3Cl)ccc2OC[C@@H]2O[C@H](CC(=O)O)CC[C@@H]21	n
O=C(NC1CCCC1)N1CCCCN2[C@@H](CO)[C@H](c3ccc(-c4ccccc4)cc3)[C@@H]2C1	-3
Cc1cccc(-c2ccc([C@H]3[C@H](CO)N4C(=O)CN(C(=O)CN5CCOCC5)C[C@@H]34)cc2)c1	-6.29
CN1C(=O)c2cc(NC(=O)Nc3ccccc3Cl)ccc2OC[C@H]2O[C@H](CC(=O)O)CC[C@@H]21	-6.19
O=C(c1cccc(F)c1)N1CC(=O)N2[C@H](CO)[C@H](c3ccc(-c4ccccc4F)cc3)[C@@H]2C1	n
N#C[C@@H]1[C@H](c2ccccc2-c2cccc(F)c2)[C@H](CO)N1C(=O)c1cccnc1	n
COCC(=O)N1CCCCN2[C@H](C1)[C@H](c1ccc(-c3ccc(OC)cc3)cc1)[C@@H]2CO	n
CCCC#Cc1ccc([C@@H]2[C@H]3CN(S(=O)(=O)Cc4ccccc4)CCCCN3[C@H]2CO)cc1	n
O=C(Nc1ccc2c(c1)[C@@H]1C[C@@H](CC(=O)N3CCc4ccccc4C3)O[C@@H](CO)[C@@H]1O2)c1ccc2c(c1)OCO2	n
CC(=O)NC[C@H]1[C@H](c2ccccc2)[C@@H](CO)N1C(=O)Cc1ccncc1	n
O=C(NC1CCCC1)N1CC(=O)N2[C@H](CO)[C@H](c3ccc(/C=C/c4ccccc4)cc3)[C@@H]2C1	n
COc1cccc(NC(=O)N2[C@@H]3CNC[C@H]2C3c2ccc(-c3cccc(OC)c3)cc2)c1 (stereo partly drawn)	-7.3!
O=C1N[C@@H](c2ccccc2)COCc2cn(nn2)CC[C@H]1Cc1cccc(Cl)c1	n
O=C(C[C@H]1CC[C@H](NC(=O)C2CCOCC2)[C@H](CO)O1)NCC1CCCCC1	n
Cc1nn(C)cc1NC(=O)C[C@@H]1CC[C@@H]2[C@@H](COc3ccc(NC(=O)c4cccc(F)c4)cc3C(=O)N2C)O1	n
SMILES	IDE exosite inh
O=C(c1ccc(F)cc1)N1CC(=O)N2[C@H](CO)[C@@H](c3ccc(-c4cccnc4)cc3)[C@@H]2C1	n
CCC(=O)N1CC(=O)N2[C@H](CO)[C@@H](c3ccc(C#CCC(C)C)cc3)[C@@H]2C1	n
CN(C)C(=O)c1ccc(-c2ccc3c(c2)[C@H]2[C@H](CCN2C(=O)C2CCCC2)[C@H](CO)N3C)cc1	n
O=C(CC1CC1)N1CC(=O)N2[C@H](C1)[C@@H](c1ccc(-c3ccccc3)cc1)[C@@H]2CO	-8.94
O=C(C1CC1)N1CC(=O)N2[C@@H](CO)[C@H](c3ccc(-c4ccccc4F)cc3)[C@@H]2C1	n
Cc1noc(C)c1NC(=O)N(C)C[C@H]1Oc2cc(C#CCN(C)C)ccc2S(=O)(=O)N([C@@H](C)CO)C[C@H]1C	n
NCC[C@H]1CC[C@H](NC(=O)NC2CCCCC2)[C@H](CO)O1	n
CCCC#Cc1ccc2c(c1)[C@@H]1[C@@H](CCN1C(=O)CC1CC1)[C@@H](CO)N2C	n
COCC(=O)Nc1ccc2c(c1)C(=O)N(C)[C@@H]1CC[C@@H](CC(=O)N3CCc4ccccc4C3)O[C@H]1CO2	n
C/C=C/c1ccc(C2[C@@H]3CN(S(=O)(=O)c4cn(C)cn4)C[C@H]2N3)cc1 (stereo partly drawn)	n
CC(C)(O)C#Cc1ccc([C@H]2[C@H](CO)N3CCCCN(C(=O)c4cccnc4)C[C@@H]23)cc1	n
COC(=O)C[C@H]1C[C@@H]2c3cc(NC(=O)C4CCOCC4)ccc3O[C@@H]2[C@@H](CO)O1	n
OC[C@@H]1[C@H](c2ccc(C3=CCCCC3)cc2)[C@@H]2CN(CCC(F)(F)F)CCCCN12	n
CN(C)C(=O)c1ccc(-c2ccc([C@@H]3[C@@H](CO)N4C(=O)CN(C(=O)C5CCC5)C[C@@H]34)cc2)cc1	n
Cc1ccccc1-c1ccc([C@@H]2[C@@H](CO)N3CCCCN(C(=O)NC4CCCC4)C[C@H]23)cc1	-15
COc1ccc([C@H]2C/C=C\C[C@H](c3ccc4c(c3)OCO4)NC(=O)[C@H](c3ccccc3)CC(=O)N2)c(OC)c1	n
CC(C)C#Cc1ccc([C@@H]2[C@@H](CO)N(C(=O)CN(C)C)[C@H]2C#N)cc1	n
CN(C)CC#Cc1ccc([C@H]2[C@@H](CO)N3CCCCN(C(=O)CN(C)C)C[C@H]23)cc1	n
O=C(Cc1ccccc1)N1CC(=O)N2[C@@H](CO)[C@H](c3ccc(Br)cc3)[C@@H]2C1	n
N#C[C@@H]1[C@@H](c2ccccc2)[C@@H](CO)N1C(=O)c1ccc2c(c1)OCO2	n
COc1ccc(-c2ccc(C3[C@H]4CNC[C@@H]3N4C(=O)NC3CCCC3)cc2)cc1 (stereo partly drawn)	n
CN(C)CC(=O)N1[C@H](C#N)[C@@H](c2ccc(-c3ccccc3F)cc2)[C@H]1CO	n
N#C[C@H]1[C@@H](c2ccc(C#Cc3ccccc3F)cc2)[C@@H](CO)N1C(=O)C1CC1	-3.36
CC(C)CC#Cc1ccc([C@@H]2[C@@H](CO)N3C(=O)CN(S(=O)(=O)c4ccccc4)C[C@H]23)cc1	n
N#C[C@H]1[C@@H](c2ccccc2-c2ccccc2)[C@@H](CO)N1C(=O)Cc1cccnc1	n
SMILES	IDE exosite inh
CC[C@@H]1C/C=C\C[C@@H](C(C)C)NC(=O)CCC(=O)N1	n
COc1cccc(C#Cc2ccc([C@H]3[C@H](CO)N4C(=O)CN(S(=O)(=O)c5ccccc5C)C[C@@H]34)cc2)c1	n
CO[C@@H]1CC[C@@H]2CCOc3ccc(C#N)cc3C(=O)N(C)C[C@H](c3ccccc3)CC(=O)N(C)C[C@@H]1O2	n
CC(C)NC(=O)N1CCCCN2[C@@H](CO)[C@H](c3ccc(C#C[C@@H](C)O)cc3)[C@@H]2C1	n
CC(C)C#Cc1ccc([C@@H]2[C@H](CO)N3CCCCN(C(=O)Nc4ccccc4)C[C@@H]23)cc1	n
N#C[C@@H]1[C@@H](c2ccc(C#Cc3ccccc3F)cc2)[C@H](CO)N1C(=O)C1CC1	n
Cc1cccc(-c2ccc(C3[C@@H]4CN(Cc5cccc(F)c5)C[C@H]3N4)cc2)c1 (stereo partly drawn)	n
CC(=O)N1CCCCN2[C@H](CO)[C@H](c3ccc(Br)cc3)[C@@H]2C1	n
CN1c2ccc(Br)cc2[C@H]2[C@H](CCN2C(=O)C2CCC2)[C@H]1CO	n
